Data taken from PubChem BioAssay (NCI).
Compounds without any hit were thinned out: in the full panel of roughly 83,000, 20% have a hit.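 Note: values are percent growth. 100 is the growth of untreated cells, values between 100 and 0 indicate rising inhibition; between -100 and 0 indicates cell death.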 A number with no mark means an inactive call. Active and inactive are the calls of the source.

What follows are compounds tested on NCI-H322M lung (assay: NCI-60 one-dose screen, 48 h (100 = growth as untreated, 0 = no growth, -100 = all killed)). Conditions: 10 µM unless noted.
Method: Growth inhibition of the NCI-H322M human Non-Small Cell Lung tumor cell line is measured as a screen for anti-cancer activity. Cells are grown in 96 well plates and exposed to the test compound for 48 hours. Compounds are tested at a single concentration, which is 10^-5 M for most compounds. The reported endpoint is percent growth (GI% or GIPRCNT), where numbers from 0 - 100% represent growth inhibition, and numbers from -100% - 0 represent cell death. For example, a value of 40 represents 60% growth inhibition. A value of 0 means no net growth occurred over the course of the experiment. A value of -40 indicates 40% of cells at the beginning of the experiment died by the end of the experiment. A value of -100 means all cells are dead at the end of the experiment.
NCI-60 Human Tumor Cell Lines Screen was performed using the standard one-dose NCI protocol, which is described in more detail at https://dtp.cancer.gov/discovery_development/nci-60/default.htm.
Compounds with GIPRCNT values below 10 were considered active. Activity score was based on GIPRCNT using the following formula: […]
Score is 0 for GIPRCNT values of 100 or above, 50 for GIPRCNT values of 0, and 100 for GIPRCNT values of -100.

SMILES	growth
O=C(C[C@@]1(O)C(=O)Nc2c(Cl)ccc(Cl)c21)c1ccc(C2CC2)cc1	53.1%
COc1cc(-c2ccc(N=Nc3c(O)c(C(=O)Nc4ccccc4OC)cc4ccccc34)c(OC)c2)ccc1N=Nc1c(O)c(C(=O)Nc2ccccc2OC)cc2ccccc12	86.8%
COc1c(C)cnc(CSc2nc(-c3ccc(C)cc3)cn2-c2ccc(Cl)cc2)c1C	80.9%
COc1ccc(/C=C2\COc3ccc(O)cc3C2=O)c(OC)c1	86.5%
Cc1nc(Nc2cccc(NC(=O)Nc3ccc(Cl)cc3)c2)c2ccccc2n1	89.7%
CCC(C)NCc1ccccc1 (stereo not given)	98.1%
C[C@]12CCC(=O)C[C@H]1CC[C@@H]1[C@@H]2CC[C@@]2(C)[C@H]1CC[C@]2(O)C(=O)CO	103%
COc1cc2oc(-c3cccc(C(=O)Nc4ccc(C#N)cc4)c3)cc(=O)c2c(O)c1OC	72.7%
Cc1cnc(Nc2ccc(N3CCN(C)CC3)cc2)nc1Nc1ccc(Cl)c(NS(=O)(=O)C(C)(C)C)c1	37.2%
C=C(C)[C@@H]1CC[C@]2(CN)CC[C@]3(C)[C@H](CC[C@@H]4[C@@]5(C)CCC(N)[C@@](C)(CO)[C@@H]5CC[C@]43C)[C@@H]12 (stereo not given in full)	34.4%
COC(=O)CNC(=O)C(=O)c1c(O)c(O)c(C(C)C)c2cc(C)c(-c3c(C)cc4c(C(C)C)c(O)c(O)c(C(=O)C(=O)NCC(=O)OC)c4c3O)c(O)c12	22.1%
CCCc1cc(=O)oc2c3c(c4c(c12)OC(C)(C)C=C4)O[C@@H](C)[C@H](C)C3=O	81%
Cc1nc(Nc2ccc(NC(=S)Nc3ccccc3)cc2)c2ccccc2n1	103%
O=C(Nc1cccc2[nH]c(C(F)(F)F)nc12)c1cc(Cl)ccc1Cl	45.9%
CCCCN1CCN(c2ccc3nc(-c4ccc5nc(-c6cc(OC)c(OC)c(OC)c6)[nH]c5c4)[nH]c3c2)CC1	86.4%
CNC(=O)c1cc(Oc2ccc3nc(Nc4cc(Cl)cc(Cl)c4)ccc3c2)ccn1	82.9%
CN=C1C=CC(=C(c2ccc(N(C)C)cc2)c2ccc(N(C)C)cc2)C=C1	-25.8% (active)
CCCCC1COc2cccc3c(SCC(=O)N(C)c4cccc(Cl)c4)cc[n+]1c23 (stereo not given)	107%
COc1cc(NC(=O)c2cc(O)c(CC=C(C)C)c(O)c2)cc2c1O[C@]1(C)CC[C@@H](O)C(C)(C)[C@H]1C2	67.9%
COC(=O)Nc1nc2ccc(C(=O)C3CC3)cc2[nH]1	50.9%

SMILES	growth
COc1cc(/C=C/C(=O)c2cccc(-n3cc(-c4ccc(Cl)cc4)[nH]c3=O)c2)cc(OC)c1OC	92%
Cc1c(C(=O)O[C@H]2[C@@H]3[C@H](C)CC[C@H]3[C@]3(C)O[C@@]2(C2CCCCC2)C[C@H]3OC(=O)CO)ccc2ccccc12	70.5%
CN(C)CCOC(=O)Nc1ccc(Cl)cc1	92.2%
Cc1ccc(C)c2c1C(=O)OC2=O	89.3%
COc1ccc(-c2cc(-c3cc(OC)ccc3OC)[nH]c(=O)c2C#N)cc1	91.7%
CCCCCCCCn1cc(C2=C(c3coc4ccc(OC)cc34)C(=O)NC2=O)c2ccccc21	99%
O=C1N(c2ccccc2)C(=S)N[C@]12[C@H](c1ccccc1)C1CCCN1[C@]21C(=O)NC2C=CC(Cl)=C[C@H]21 (stereo not given in full)	99.2%
COc1cc(NC(=O)c2cccc(-c3cc(=O)c4c(O)c(OC)c(OC)cc4o3)c2)cc(OC)c1OC	74.4%
CN1CCN(C(=O)[C@@]2(C)CC[C@]3(C)CC[C@]4(C)C(=CC[C@@H]5[C@@]6(C)C/C(=C/c7ccncc7)C(=O)C(C)(C)[C@@H]6CC[C@]54C)[C@@H]3C2)CC1	79.7%
CCCCCOC(=O)c1cccc(NC(=O)CN(CC)CC)c1	97.6%
Cc1cc(N(CCCNc2ccnc3cc(Cl)ccc23)Cc2ccccn2)nc(N2CCCC2)n1	75.9%
NS(=O)(=O)Oc1ccc(-c2sc3cc(O)ccc3c2C(=O)c2ccc(OCCN3CCCCC3)cc2)cc1	90.6%
Cc1c(Cl)cccc1NS(=O)(=O)c1ccccc1	110%
O[C@H]1CO[C@H]2[C@@H]1OC[C@@H]2Oc1ccc(Nc2nc(Nc3ccc(F)c(Cl)c3)ncc2F)cc1Cl	101%
COc1cc(/C=C/C(=O)c2cccc(-n3cc(-c4ccccc4)[nH]c3=O)c2)cc(OC)c1OC	33%
O=C(O)c1ccccc1C(=O)Nc1ccc(Cl)cc1	101%
Clc1cnc(Nc2ccc(OCCN3CCCC3)cc2)nc1NCc1ccco1	19.9%
C=C1c2c(C)nn(-c3ccc(NC(C)=O)cc3)c2N(C)C23CC1C1(C)c4c(C)nn(-c5ccc(NC(C)=O)cc5)c4N(C)C(C)(CC12)C3 (stereo not given)	61.2%
COc1ccc(/C(C)=C(\c2ccc(Cl)cc2)c2ccc(OCCN3CCCCCC3)cc2)cc1F	83.3%
Cc1nc2ccc(C(=O)NCc3cc(C(=O)O)c(C)o3)cc2nc1C	96.9%
